Our source for the growth values is PubChem BioAssay (NCI).

About 83,000 compounds went through this panel and 20% of them were active in at least one assay; those are over-represented in the sample as a whole.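 Plates (96-well) were seeded with cells, treated with compound at one concentration, and incubated for 48 hours before percent growth was determined.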 Values without a mark were called inactive. Active and inactive are the calls of the source. How the source made its calls: active means growth percent below 10; inactive means the rest.

Among the test systems are SK-MEL-2 melanoma; EKVX NSCLC; SN12C renal; UO-31 renal; TK-10 renal; ACHN renal; CAKI-1 renal; A498 renal; CCRF-CEM leukemia; SR leukemia; OVCAR-8 ovarian; OVCAR-5 ovarian; OVCAR-4 ovarian; SK-OV-3 ovarian; IGROV1 ovarian; OVCAR-3 ovarian; HS 578T breast; NCI/ADR-RES ovarian; RPMI-8226 leukemia.
Common to all, as to test: NCI-60 one-dose screen, 48 h (100 = growth as untreated, 0 = no growth, -100 = all killed)
Settings in all cases: 10 µM unless noted

As to `COC(=O)[C@]12CC[C@@H](C)[C@H](C)[C@@H]1C1=CC[C@@H]3[C@@]4(C)C(C=O)=C[C@@](C)(COC(C)=O)C4=CC[C@@]3(C)[C@]1(C)CC2`, the growth in the assay with SK-MEL-2 melanoma was -45.1% (active); with EKVX NSCLC, 12.7%; with SN12C renal, 9.9% (active); with UO-31 renal, -9.5% (active); with TK-10 renal, -8.72% (active); in the assay with ACHN renal it was -16% (active). For the same compound, the growth is 13.7% with CAKI-1 renal; 14.6% with A498 renal; -14.7% (active) with CCRF-CEM leukemia; -30.5% (active) in the assay on SR leukemia; 13.2% in the assay on OVCAR-8 ovarian; 12.9% in the assay on OVCAR-5 ovarian. The growth in the assay with OVCAR-4 ovarian is 17%; with SK-OV-3 ovarian it was 6.81% (active); in the assay with IGROV1 ovarian, 12.9%; with OVCAR-3 ovarian, -67.3% (active); with HS 578T breast, -12.9% (active); in the assay with NCI/ADR-RES ovarian it was 12.5%.
Take `S=C(Cc1ccc2c(c1)CCCC2)N1CCOCC1`: the growth in the assay on SK-MEL-2 melanoma was 87.1%; in the assay on EKVX NSCLC it was 97.5%; with SN12C renal, 101%; with UO-31 renal it was 92.2%; in the assay with TK-10 renal, 106%; in the assay on ACHN renal it was 101%. The growth was 102% in the assay on CAKI-1 renal; 101% in the assay with A498 renal; 119% in the assay with CCRF-CEM leukemia; 112% with RPMI-8226 leukemia; 104% in the assay on OVCAR-8 ovarian; 99.2% in the assay on OVCAR-5 ovarian. Moreover, the growth in the assay with SK-OV-3 ovarian was 98.2%; with IGROV1 ovarian it was 101%; in the assay with OVCAR-3 ovarian, 107%; with HS 578T breast, 115%; in the assay with NCI/ADR-RES ovarian, 105%.
With `Cc1cc(C)c(-c2c(C)cc(C)cc2CBr)c(CBr)c1`, the growth in the assay on SK-MEL-2 melanoma is 94.5%; in the assay with EKVX NSCLC it was 102%; in the assay with SN12C renal, 80.3%; in the assay on UO-31 renal, 75.9%; in the assay on TK-10 renal, 103%; with ACHN renal, 75%. In addition, the growth in the assay on CAKI-1 renal was 87.6%; in the assay on A498 renal, 73.1%; with CCRF-CEM leukemia, 42%; with RPMI-8226 leukemia it was 50.2%; in the assay with OVCAR-8 ovarian it was 68.3%; with SK-OV-3 ovarian it was 101%. Further, the growth is 90.3% in the assay on IGROV1 ovarian, 90.9% in the assay on OVCAR-3 ovarian, 86.6% in the assay with HS 578T breast and 72.2% in the assay with NCI/ADR-RES ovarian.
Turning to `COc1cccc(C(=O)NCCCNc2cc(-c3cn(-c4ccccc4)nc3-c3cccc(OC)c3)ccn2)c1`, the growth with SK-MEL-2 melanoma was 70.2%; with EKVX NSCLC it was 60.1%; in the assay on SN12C renal it was 61.1%; with UO-31 renal it was 26.6%; with TK-10 renal, 55.2%; with ACHN renal it was 60.9%. In addition, the growth with CAKI-1 renal is 65.4%; in the assay with A498 renal, 49.2%; in the assay on CCRF-CEM leukemia, 24.7%; in the assay with SR leukemia, 8.19% (active); with RPMI-8226 leukemia, 25.3%; in the assay with OVCAR-8 ovarian, 26.7%. The growth in the assay on OVCAR-4 ovarian is 37.9%; with SK-OV-3 ovarian, 48.8%; in the assay on IGROV1 ovarian it was 58.9%; in the assay on OVCAR-3 ovarian it was 53.3%; in the assay on HS 578T breast it was 47.5%; with NCI/ADR-RES ovarian it was 22.1%.
With `CC(=O)OC[C@H]1OC(Sc2sc(C(=O)c3ccc(Br)cc3)c(N)c2-c2nc3ccccc3s2)[C@H](OC(C)=O)[C@@H](OC(C)=O)[C@@H]1OC(C)=O` (stereo not given in full), the growth in the assay with SK-MEL-2 melanoma is 107%; with EKVX NSCLC, 72.7%; in the assay on SN12C renal, 33%; with UO-31 renal it was 64.6%; in the assay on TK-10 renal, 111%; in the assay with ACHN renal, 54.9%. For the same compound, the growth was 63.8% with CAKI-1 renal; 87.8% with A498 renal; 44.1% in the assay with CCRF-CEM leukemia; 43% in the assay with RPMI-8226 leukemia; 46.1% in the assay on OVCAR-8 ovarian; 65.7% in the assay with OVCAR-5 ovarian. Besides, the growth in the assay with SK-OV-3 ovarian is 96.6%; in the assay on IGROV1 ovarian, 45.6%; in the assay on OVCAR-3 ovarian it was 76.2%; in the assay with HS 578T breast, 43%; with NCI/ADR-RES ovarian, 57.9%.
Take `Cc1nc2c(c(N3CCCc4ccccc43)n1)CCC2`: the growth with SK-MEL-2 melanoma is 43.9%; in the assay on EKVX NSCLC, 86.4%; in the assay with SN12C renal, 31.5%; with UO-31 renal, 29.6%; in the assay with TK-10 renal, 57.8%; in the assay with ACHN renal it was 18.8%. In addition, the growth in the assay with CAKI-1 renal was 20.7%; in the assay with A498 renal, -1.39% (active); with CCRF-CEM leukemia, 1.69% (active); in the assay with RPMI-8226 leukemia, 11.2%; in the assay on OVCAR-8 ovarian it was 11%; with OVCAR-5 ovarian, 48.3%. For the same compound, the growth in the assay with OVCAR-4 ovarian is 42.4%; with SK-OV-3 ovarian, 5.28% (active); with IGROV1 ovarian, 24.5%; in the assay on OVCAR-3 ovarian, -41.2% (active); with HS 578T breast, 23%; with NCI/ADR-RES ovarian, 9.25% (active).
With `CCN1C(=O)N(CC)C2C1NN=c1s/c(=C\c3cccs3)c(=O)n12` (stereo not given), the growth with SK-MEL-2 melanoma was 42%; in the assay with EKVX NSCLC it was 60.6%; with SN12C renal it was 29.7%; in the assay with UO-31 renal it was 50.2%; in the assay on TK-10 renal, 5.35% (active); with ACHN renal, 42.2%. For the same compound, the growth in the assay on CAKI-1 renal is 35.4%; in the assay on A498 renal, -12.4% (active); with CCRF-CEM leukemia, 26.6%; in the assay with RPMI-8226 leukemia, 37.7%; with OVCAR-8 ovarian, 16.9%; with OVCAR-5 ovarian it was 41.3%. The growth was 53.2% in the assay with OVCAR-4 ovarian; 45.6% in the assay on SK-OV-3 ovarian; 27.4% in the assay on IGROV1 ovarian; -17.5% (active) in the assay with OVCAR-3 ovarian; 22.5% in the assay on HS 578T breast; -16.5% (active) with NCI/ADR-RES ovarian.
With `O=C(CCCCCCN1CC(=O)N2[C@@H](c3ccccc3Cl)c3[nH]c4ccccc4c3C[C@H]2C1=O)NO`, the growth with SK-MEL-2 melanoma is 70.1%; with EKVX NSCLC, 82.2%; in the assay with SN12C renal it was 70.1%; in the assay on UO-31 renal, 55.6%; with TK-10 renal, 68.9%; in the assay on ACHN renal, 81.7%. Further, the growth in the assay with CAKI-1 renal was 71.4%; in the assay on A498 renal it was 73.5%; with CCRF-CEM leukemia it was 17.8%; in the assay on SR leukemia, 15.9%; in the assay on OVCAR-8 ovarian, 49.6%; in the assay with OVCAR-5 ovarian, 61%. The growth in the assay with OVCAR-4 ovarian is 68.3%; in the assay with SK-OV-3 ovarian, 84.8%; with IGROV1 ovarian, 66.5%; in the assay with OVCAR-3 ovarian, 56.9%; in the assay with HS 578T breast, 59.2%; in the assay with NCI/ADR-RES ovarian, 89.8%.
